Reference: PubChem BioAssay (EPA / NIEHS)
Results filed as inconclusive are left out. The source made the active and inactive calls. Rule for the calls: active = hit-call score of the fitted dose curve at least 0.9, where 1 is the maximum; inconclusive = response in the unintended direction; inactive = score below 0.9.

read-out: Glyceraldehyde-3-phosphate dehydrogenase (Homo sapiens) (UniProt P04406); experiment: CLD_GAPDH_24hr: CellzDirect (CLD) Gene Expression Assay for Baseline Control (Glyceraldehyde 3-phosphate dehydrogenase) at 24 hours (AID 2283692)
Method: CLD_24hr is a cell-based, multiplexed-readout assay that uses hepatocyte, a human liver primary cell, with measurements taken at 24 hours after chemical dosing in a 96-well plate.CLD_GAPDH_24hr is one of 16 assay component(s) measured or calculated from the CLD_24hr assay. It is designed to make measurements of mRNA induction, a form of inducible reporter, as detected with chemiluminescence signals by Quantitative Nuclease Protection Assay (qNPA) technology.Data from the assay component CLD_GAPDH_24hr was analyzed at the endpoint, CLD_GAPDH_24hr, in the positive analysis fitting direction relative to DMSO as the negative control and baseline of activity. Using a type of inducible reporter, gain-of-signal activity can be used to understand changes in the reporter gene as they relate to the gene GAPDH. Furthermore, this assay endpoint can be referred to as a secondary readout, because this assay has produced multiple assay endpoints where this one serves a background control function. To generalize the intended target to other relatable targets, this assay endpoint is annotated to the background measurement intended target family, where subfamily is baseline control.
Human hepatocyte cultures were treated daily for two consecutive days with fresh dosing solutions containing appropriate concentrations of the 320 ToxCast chemicals (chemical identities were blinded to CellzDirect and other ToxCast collaborators), vehicle control (0.2% DMSO), and positive control inducers as summarized in Table 1. Due to the large number of treatment groups and chemicals examined, the ToxCast chemicals were divided into two groups (spanning two independent cultures of hepatocytes from separate donor preparations (Hu778: ToxCast plates 1 and 2; Hu776: ToxCast plates 3 and 4). Each preparation of human hepatocyte cultures was treated with respective vehicle control, medium only control, set of six positive controls/reference chemicals for the five hepatic receptor pathways, and a subset of eight of the ToxCast chemicals (indoxacarb, pyrithiobac-sodium, norflurazon, cyhalofop-butyl, methomyl, thiram, acetochlor, and propiconazole). These replicate data, coupled with internal replicates designed within the blinded ToxCast chemical library, provided additional data to evaluate interindividual differences between hepatocyte preparations and their potential impact on chemical profiles.Cell morphology and integrity were evaluated using phase-contrast microscopy as an indicator of hepatocyte cell health (Tyson & Green, 1987). Cultures for each treatment group (i.e., media, vehicle [0.2% DMSO], positive control inducers [multiple concentrations], and the ToxCast chemicals [multiple concentrations]) were observed and cell morphology was assessed relative to vehicle control cultures at each harvest time point (0, 6, 24, or 48 h). […] Images were evaluated at the conclusion of the study to assess changes in cell integrity and account for the effects of chemical exposure on uncharacteristic changes in concentration-dependent gene expression profiles. The results from these determinations of apparent cytotoxicity were annotated (yes/no) alongside the corresponding qNPA data for reference.At the conclusion of each treatment period, hepatocyte cultures (96-well) were washed with 1 volume of HBSS, lysed by addition of 25 ul ArrayPlate lysis buffer (HTG, Tucson, AZ), and 70 ul/well of Denaturation Oil, denatured by incubation at 95C for 10 min, and frozen at approximately -70C until analysis by nuclease protection assay (qNPA) (Roberts et al., 2007). For qNPA analysis, cell lysates were thawed at 50C for approximately 30 min, qNPA probes were added, and samples were incubated at 95C for 10 min to begin the detection process by denaturing the target RNA, dissociating the duplexes and secondary structure hybridization. At the conclusion of the hybridization period, S1 nuclease reagent was added to each sample to digest all nonprotected nucleotides at 50C for 60-90 min. […]

Chain of Glyceraldehyde-3-phosphate dehydrogenase (Homo sapiens) (P04406 whole entry, looked up): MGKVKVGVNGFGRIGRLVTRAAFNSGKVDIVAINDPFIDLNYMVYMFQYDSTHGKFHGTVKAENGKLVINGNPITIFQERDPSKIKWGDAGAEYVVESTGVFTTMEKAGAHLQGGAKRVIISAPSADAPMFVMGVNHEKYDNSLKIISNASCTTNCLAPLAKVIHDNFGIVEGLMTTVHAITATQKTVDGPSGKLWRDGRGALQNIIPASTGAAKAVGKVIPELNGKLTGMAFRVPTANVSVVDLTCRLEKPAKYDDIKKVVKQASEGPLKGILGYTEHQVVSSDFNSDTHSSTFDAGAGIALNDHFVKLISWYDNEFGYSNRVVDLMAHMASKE

| Compound | outcome |
| --- | --- |
| CC(C)C1(C)N=C(c2ncccc2C(=O)O)NC1=O (stereo not drawn) | inactive |
| COc1ccc(-c2ccccc2)cc1NNC(=O)OC(C)C | inactive |
| CCNC(=O)NC(=O)C(C#N)=NOC | inactive |
| CCOc1nc(C(Cl)(Cl)Cl)ns1 | inactive |
| CC(C)Nc1nc(Cl)nc(NC(C)C)n1 | inactive |
| CC1(C)CON(Cc2ccccc2Cl)C1=O | inactive |
| O=C(O)c1c(Cl)ccc2cc(Cl)cnc12 | inactive |
| Nc1cnn(-c2ccccc2)c(=O)c1Cl | inactive |
| CS(=O)(=O)c1ccc(C(=O)C2C(=O)CCCC2=O)c([N+](=O)[O-])c1 | inactive |
| COP(=S)(OC)Oc1ccc([N+](=O)[O-])c(C)c1 | inactive |
| Clc1nc(Cl)nc(Nc2ccccc2Cl)n1 | inactive |
| O=C1C2CC=CCC2C(=O)N1SC(Cl)(Cl)Cl (stereo not drawn) | inactive |
| CO/N=C(/C1=NOCCO1)c1ccccc1Oc1ncnc(Oc2ccccc2Cl)c1F | inactive |
| O=P(O)(O)CCCl | inactive |
| CCOc1nc(F)cc2nc(S(=O)(=O)Nc3c(Cl)cccc3Cl)nn12 | inactive |
| N#CN=C1SCCN1Cc1ccc(Cl)nc1 | inactive |
| CC(C)=CC1C(C(=O)OCc2coc(Cc3ccccc3)c2)C1(C)C (stereo not drawn) | inactive |

| Compound | outcome |
| --- | --- |
| Cc1cnc(C2=NC(C)(C(C)C)C(=O)N2)c(C(=O)O)c1 (stereo not drawn) | inactive |
| CS(=O)(=O)c1cc(C(F)(F)F)ccc1C(=O)c1cnoc1C1CC1 | inactive |
| Nc1c(Cl)c(F)nc(OCC(=O)O)c1Cl | inactive |
| C=C(C)CN(CC)c1c([N+](=O)[O-])cc(C(F)(F)F)cc1[N+](=O)[O-] | inactive |
| CNC(=O)Oc1cccc2ccccc12 | inactive |
| CC(C)N1C(=O)c2ccccc2NS1(=O)=O | inactive |
| CCOP(=O)(OCC)Oc1nc(Cl)c(Cl)cc1Cl | inactive |
| Cn1c(-c2ccccc2)cc(-c2ccccc2)[n+]1C | inactive |
| N#Cc1c(Cl)cccc1Cl | inactive |
| Cc1ccc(N=CN(C)C=Nc2ccc(C)cc2C)c(C)c1 | inactive |
| C=CCOC(=O)C(C)(C)OC(=O)c1cc(-n2c(=O)cc(C(F)(F)F)n(C)c2=O)ccc1Cl | inactive |
| O=c1n(Cl)c(=O)n(Cl)c(=O)n1Cl | inactive |
| CCCC(=NOCC)C1=C(O)CC(CC(C)SCC)CC1=O (stereo not drawn) | inactive |
| CN=C=S | inactive |
| COCC(=O)N(c1c(C)cccc1C)C(C)C(=O)OC (stereo not drawn) | inactive |
| CCCN(CC)CC1COC2(CCC(C(C)(C)C)CC2)O1 (stereo not drawn) | inactive |
